Source: PubChem BioAssay (EPA / NIEHS)
Inconclusive results are not listed. Calls of active or inactive are those of the source. How the source made its calls: active means hit-call score of the fitted dose curve at least 0.9, where 1 is the maximum; inconclusive means response in the unintended direction; inactive means score below 0.9.

What was measured:
[1] = TOX21_p53_BLA_p2_viability: Viability Assessment in the Tox21 HCT-116 p53 Agonism Beta-lactamase Assay, Phase 2 (AID 2283591);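 further: compound exposure lasted 16 h at 37 °C; actives lower the ATP signal meaning cytotoxicity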
Outline: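 Cytotoxicity readout: CellTiter-Glo ATP luminescence, 30 min at room temperature, after the beta-lactamase read. Cells were HCT116 exposed 16 h at 37C to compounds pin-transferred at 217-fold dilution from DMSO stocks.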

[2] = molecular target: Cellular tumor antigen p53 (Homo sapiens) (UniProt P04637); assay: TOX21_p53_BLA_p2_ratio: Tox21 HCT-116 p53 Agonism Beta-lactamase Assay, Ratio, Phase 2 (AID 2283592)
Outline: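 Plated HCT116 p53-bla cells (4000/well) received compound after 5 h, then 16 h at 37C/5% CO2. CCF4-AM added, 2 h RT. Ratio of 460 to 530 nm emission taken as the p53 reporter signal.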

[3] = TOX21_p53_BLA_p3_viability: Viability Assessment in the Tox21 HCT-116 p53 Agonism Beta-lactamase Assay, Phase 3 (AID 2283593);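 further: cells exposed to compound for 16 h before reading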
Outline: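 Cellular ATP was quantified by CellTiter-Glo luminescence, read after 30 min at room temperature. Beforehand, HCT116 cells (4000/well) received compound 5 h post-seeding, 217-fold diluted from DMSO, then incubated 16 h at 37C.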

[4] = molecular target: Cellular tumor antigen p53 (Homo sapiens) (UniProt P04637); assay: TOX21_p53_BLA_p3_ratio: Tox21 HCT-116 p53 Agonism Beta-lactamase Assay, Ratio, Phase 3 (AID 2283596)
Outline: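 Cells were seeded at 4000/well, rested 5 h at 37C, then dosed with DMSO compound solutions (217-fold dilution) for 16 h. CCF4-AM substrate was loaded for 2 h at room temperature, and the 460/530 nm emission ratio was fitted for gain of signal versus DMSO.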

[5] = TOX21_p53_BLA_p4_viability: Viability Assessment in the Tox21 HCT-116 p53 Agonism Beta-lactamase Assay, Phase 4 (AID 2283597);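 further: hits lower the luminescence signal meaning cytotoxicity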
Outline: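 Readout: ATP luminescence (CellTiter-Glo), measured 30 min after reagent addition at RT. The reagent followed a 2 h CCF4-AM incubation, and the cells had been exposed to compound for 16 h at 37C.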

[6] = molecular target: Cellular tumor antigen p53 (Homo sapiens) (UniProt P04637); assay: TOX21_p53_BLA_p5_ratio: Tox21 HCT-116 p53 Agonism Beta-lactamase Assay, Ratio, Phase 5 (AID 2283599)
Outline: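 Beta-lactamase reporter ratio (blue 460 nm over green 530 nm, 405 nm excitation) after 2 h CCF4-AM loading, in HCT-116 cells exposed 16 h at 37 C to compounds pinned at 217-fold dilution. Increases relative to DMSO baseline scored.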

[7] = TOX21_p53_BLA_p5_viability: Viability Assessment in the Tox21 HCT-116 p53 Agonism Beta-lactamase Assay, Phase 5 (AID 2283600)
Outline: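 Workflow: seed 4000 cells per well, wait 5 h, add compounds (DMSO, 217-fold dilution), incubate 16 h, load CCF4-AM 2 h, add CellTiter-Glo, read luminescence after 30 min.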

[8] = ATG_XTT_Cytotoxicity: Cytotoxicity Assessment in the Attagene TRANS-FACTORIAL HepG2 Assay (AID 2283584)
Outline: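 Cells: human HepG2, transiently transfected with MRTU reporter constructs. Exposure 24 h. Readout: XTT, cell number. Baseline/neg ctrl DMSO; loss-of-signal scored.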

Measured: AC50

Cellular tumor antigen p53 (Homo sapiens), sequence (P04637 whole entry, looked up): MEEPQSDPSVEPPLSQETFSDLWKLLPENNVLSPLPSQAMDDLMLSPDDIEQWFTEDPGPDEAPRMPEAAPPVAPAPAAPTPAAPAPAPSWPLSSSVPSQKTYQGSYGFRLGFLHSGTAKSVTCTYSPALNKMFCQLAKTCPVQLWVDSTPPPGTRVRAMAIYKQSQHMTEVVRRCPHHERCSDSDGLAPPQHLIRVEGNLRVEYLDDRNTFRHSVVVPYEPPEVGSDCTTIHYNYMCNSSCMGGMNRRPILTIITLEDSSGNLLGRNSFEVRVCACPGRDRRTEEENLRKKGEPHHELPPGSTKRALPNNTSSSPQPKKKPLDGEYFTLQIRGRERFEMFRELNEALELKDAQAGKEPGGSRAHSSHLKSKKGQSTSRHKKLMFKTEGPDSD

CC(=O)OC(C)C
not listed: [8]
inactive: all other assays above

O=S(=O)(O)c1ccc2cc(O)c(S(=O)(=O)O)cc2c1
inactive: [8] | [3] | [5] | [6] | [7]

COc1ccc(-c2coc3cc(O)ccc3c2=O)cc1
inactive: [8] | [3] | [4] | [5] | [7]

O=C(O)c1cc(Cl)cc([N+](=O)[O-])c1Cl
inactive: [8] | [5] | [7]

O=C(/C=C/C=C/c1ccc2c(c1)OCO2)N1CCCCC1
inactive: [1] | [2] | [3] | [5] | [6]

C/C=C\C/C=C/CCCCCCCCOC(C)=O
not listed: [6] | [8]
inactive: all other assays above

SCCc1cnccn1
active: [2] 45.1 µM | [4] 21.6 µM | [6] 35.7 µM
inactive: [1] | [3] | [5]

O=P(O)(O)Oc1ccccc1
inactive: [8] | [4] | [5] | [7]

C1CN(SSN2CCOCC2)CCO1
not listed: [8]
inactive: all other assays above

CCCCCCCCCCC=CC#N
not listed: [8]
inactive: all other assays above

CCCCCCOc1cc(C)c(O)c(C)c1C
active: [5] 46.1 µM
inactive: [1] | [2] | [3] | [6]

CCCCCCOC(=O)C(C)CC (configuration not stated)
inactive: [8] | [2] | [5]

O=C(O)Cc1c(Cl)ccc(Cl)c1Cl
inactive: [8] | [4] | [5] | [7]

CC(C)=CCCC(C)C=O (configuration not stated)
inactive: [1] | [3] | [5] | [6] | [7]
